The experiment deals with T1, NL_v2_PPR11 (Artificial Sequence).
T1 chain: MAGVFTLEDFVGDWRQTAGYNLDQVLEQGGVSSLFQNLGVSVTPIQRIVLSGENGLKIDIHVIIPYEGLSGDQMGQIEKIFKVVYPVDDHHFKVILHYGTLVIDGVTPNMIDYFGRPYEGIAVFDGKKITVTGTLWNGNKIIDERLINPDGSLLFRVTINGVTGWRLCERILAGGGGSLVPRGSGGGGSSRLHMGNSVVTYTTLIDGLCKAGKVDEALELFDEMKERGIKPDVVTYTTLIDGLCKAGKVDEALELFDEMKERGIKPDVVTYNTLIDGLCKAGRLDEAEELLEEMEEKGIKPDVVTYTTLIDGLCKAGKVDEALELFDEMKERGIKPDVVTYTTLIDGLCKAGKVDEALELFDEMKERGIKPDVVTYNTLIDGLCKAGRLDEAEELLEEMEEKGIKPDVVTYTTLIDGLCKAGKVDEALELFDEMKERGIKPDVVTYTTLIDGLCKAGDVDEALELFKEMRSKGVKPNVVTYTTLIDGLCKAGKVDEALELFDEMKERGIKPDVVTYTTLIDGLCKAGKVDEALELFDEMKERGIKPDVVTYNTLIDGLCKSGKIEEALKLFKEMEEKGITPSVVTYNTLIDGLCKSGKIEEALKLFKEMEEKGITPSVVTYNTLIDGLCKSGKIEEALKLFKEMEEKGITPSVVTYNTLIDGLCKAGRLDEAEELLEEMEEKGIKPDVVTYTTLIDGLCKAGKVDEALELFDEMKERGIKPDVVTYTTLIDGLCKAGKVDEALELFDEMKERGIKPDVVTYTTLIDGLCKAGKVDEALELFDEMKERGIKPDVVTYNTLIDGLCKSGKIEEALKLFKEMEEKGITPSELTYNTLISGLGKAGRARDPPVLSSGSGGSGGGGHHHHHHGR
In words: RPB-ELISA. The following applies: tags: N-terminal luciferase, C-terminal 6xHis; label: 5'-biotin; ssRNA. As for the experimental part: RNA probes consisting of a designed 30-base sequence containing 18 bases of the target sequence and modified by biotinylation at the 5′ end (RNA_1, RNA_2, RNA_3, RNA_4, and RNA_5, SEQ ID NOS: 61 to 65) were synthesized (Grainer). To a streptavidin-coated plate (Thermo fisher), the 5′-end biotinylated RNA probes were added, reaction was allowed at room temperature for 30 minutes, and the plate was washed with a lysis buffer (20 mM Tris-HCl, pH 7.6, 150 mM NaCl, 5 mM MgCl₂, 0.5% NP-40, 1 mM DTT, 0.1% BSA). For background measurement, wells to which RNA was not added, but 100 μL of the lysis buffer, 1 μL of 100 mM DTT, and 1 μL of 40 unit/4 RNase inhibitor (Takara, 2313A) were added were also prepared. Then, 200 μL of a blocking buffer (20 mM Tris-HCl, pH 7.6, 150 mM NaCl, 5 mM MgCl₂, 0.5% NP-40, 1 mM DTT, 1% BSA) was added, and the plate surface was blocked at room temperature for 30 minutes. Then, 100 μL of E. coli lysate containing luciferase-fused PPR protein having a luminescence level of 1.5×10⁸ LU/μL was added to each well, and the binding reaction was allowed at room temperature for 30 minutes. The well was washed 5 times with 200 μL of a washing buffer (20 mM Tris-HCl, pH 7.6, 150 mM NaCl, 5 mM MgCl₂, 0.5% NP-40, 1 mM DTT). […] The background (luminescence signal value obtained with adding the PPR protein and without adding RNA) was subtracted from the luminescences of the samples to which a solution containing each RNA and PPR protein was added, and the obtained values were used as the binding powers between the PPR protein and RNA.
By using the v2 motif, PPR proteins for 23 kinds of target sequences (T_1 to T_3, and T_5 to T_24, SEQ ID NOS: […]) were prepared (NL_v2_PPR1 to 3, and NL_v2_PPR5 to 24, SEQ ID NOS: 56 to 58 and 70 to 88), and RPB-ELISA was used to analyze bindings of all the combinations. The experimental method was the same as that used in Example 3.
Regarding GGUUAGAGAUACAGUGUG, the binding signal was 20.4 log2 luminescence.

The record behind these values is patent US20220289795, “EFFICIENT METHOD FOR PREPARING PPR PROTEIN AND USE OF THE SAME” (EditForce, Inc., published 2022).
